Compound activity (PubChem)
MPTP inh: inhibitors of mitochondrial permeability transition pore; isolated mouse mitochondria, Ca2+ swelling absorbance, 30 min; inhibition, % at 10 µM; hit rate 1.4% among 360,000;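 active = inhibition of 50% or more, scaled per plate between neutral and stimulator controls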;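 also: 0% = DMSO wells given calcium and 100% = 1 mM EGTA wells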
Beta apoptosis: beta cell apoptosis inhibition. INS-1E cytokine-induced death, ATP luminescence, 48 h; percent of positive-control rescue, neutral wells zero. protection from apoptosis, % (no concentration beside the values). hit rate 0.8% among 300,000. AID 435005;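 active = Every replicate reaches about 75%, or at least half do and their mean reaches it too, limit read from the data; inconclusive = At least half of replicates reach the limit but their mean does not; inactive = Under half of replicates reach the limit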;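 also: 0% = cytokine-treated negative control wells and 100% = positive control rescue; higher means more ATP so stronger rescue from cytokine killing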
SKKanGAS inh: inhibitors of SKKanGAS S. pyogenes growth in kanamycin (SK-promoter or general growth effect); BacTiter-Glo, 6 h; inhibition, % at 7.5 µM; hit rate 1.3% among 300,000; AID 1662;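 active = mean replicate score, as percent of positive control median, at least 50; inconclusive = mean below 50 but one replicate at or above 50; inactive = mean and every replicate below 50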;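 also: strain carries kanamycin resistance gene driven by streptokinase promoter and grows in 40 µg/ml kanamycin; loss of luminescence reflects streptokinase promoter inhibition or plain growth inhibition; 0% = median of DMSO wells and 100% = positive control at its reference dose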
Mdm2-MdmX inh: inhibitors of human Mdm2/MdmX interaction; SaOS-2 split-luciferase Mdm2/MdmX complementation, luminescence; hit rate 3% among 330,000; O15151+Q00987; inhibition, % at 8 µM;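 active = inhibition of at least 50% at 8 µM in the primary screen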
Target sequence (O15151 whole entry, looked up): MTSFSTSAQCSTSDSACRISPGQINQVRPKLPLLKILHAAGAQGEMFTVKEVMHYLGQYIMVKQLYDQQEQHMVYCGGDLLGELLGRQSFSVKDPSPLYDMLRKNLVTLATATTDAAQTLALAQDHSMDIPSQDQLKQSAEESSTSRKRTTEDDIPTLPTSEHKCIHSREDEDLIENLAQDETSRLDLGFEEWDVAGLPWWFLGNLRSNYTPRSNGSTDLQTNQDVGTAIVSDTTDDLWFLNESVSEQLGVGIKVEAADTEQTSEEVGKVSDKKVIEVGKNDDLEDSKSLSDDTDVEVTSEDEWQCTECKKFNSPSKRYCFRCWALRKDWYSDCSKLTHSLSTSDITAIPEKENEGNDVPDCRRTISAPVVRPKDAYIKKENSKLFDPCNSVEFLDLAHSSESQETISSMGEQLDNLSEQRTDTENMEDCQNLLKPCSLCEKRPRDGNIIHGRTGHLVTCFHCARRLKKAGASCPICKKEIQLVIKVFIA
Target sequence (Q00987 whole entry, looked up): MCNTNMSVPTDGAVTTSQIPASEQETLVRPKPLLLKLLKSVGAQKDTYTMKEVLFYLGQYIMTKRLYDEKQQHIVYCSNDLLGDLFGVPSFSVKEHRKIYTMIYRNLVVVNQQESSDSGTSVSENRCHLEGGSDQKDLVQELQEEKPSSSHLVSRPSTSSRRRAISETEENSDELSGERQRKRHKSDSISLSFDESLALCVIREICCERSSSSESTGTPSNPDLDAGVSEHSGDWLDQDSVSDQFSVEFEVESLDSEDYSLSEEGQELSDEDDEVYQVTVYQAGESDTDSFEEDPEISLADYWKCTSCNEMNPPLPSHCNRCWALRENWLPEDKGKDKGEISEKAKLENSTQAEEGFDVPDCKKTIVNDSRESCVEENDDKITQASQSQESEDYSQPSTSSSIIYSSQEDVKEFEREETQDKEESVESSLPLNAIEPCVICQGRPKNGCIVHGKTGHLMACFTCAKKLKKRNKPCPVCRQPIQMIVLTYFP
CSC inhib: cancer stem cell inhibition. cancer stem cell-like cells viability, luminescence. inhibition, % at 7.5 µM. hit rate 1.1% among 300,000. AID 2717; in the data active = inhibition above about 75%; inconclusive = no clear call, values can overlap the other calls; tested in HMLE shEcad cells
GRIN3A LBD mod: NR3A (human) ligand-binding domain modulation | hit rate 2.5% among 340,000 | AID 1259313 | NR3A LBD differential scanning fluorimetry, Tm shift; 0% = protein alone, 100% = glycine-bound protein | Tm shift relative to glycine control, % at 25 µM;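 active = melting temperature shift of at least 10% of the positive control shift, at one fixed dose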
An asterisk follows results filed as active; ? = inconclusive; . = no result shown. Shown are actives, neighbours in structure and some others; about 6.9% of the full set was active somewhere.

SMILES	MPTP inh	Beta apoptosis	SKKanGAS inh	Mdm2-MdmX inh	CSC inhib	GRIN3A LBD mod
CC(C)CNC(=O)C1(C)CCCN1C(=O)c1ccncc1 (configuration not stated)	-1.6	.	.	.	.	.
O=C(NC(=S)NNC(=O)c1ccccc1O)c1cccs1	-2.0	5.4	90.2*	31.6	.	-3.9
COc1ccc2nc(SCC(=O)C(C)(C)C)[nH]c2c1	2.4	0.3	-1.6	-51.2	-2.5	122.6*
O=C(CCCc1c[nH]c2ccccc12)NCCc1c[nH]c2ccccc12	2.0	4.9	18.5	-5.5	4.4	15.5*
CCc1cccc(NC(=O)C2CCCN(c3ncnc4c3nc3n4CCCCC3)C2)c1 (configuration not stated)	-0.1	6.3	10.5	26.1	-2.7	-1.0
CC(/C=C/C=C/c1ccccc1)=N/NC(=O)c1ccc2c(c1)OCCO2	3.5	-4.9	60.6*	32.0	12.0	1.1
CC(OC(=O)c1c2c(nc3ccccc13)/C(=C\c1ccc3c(c1)OCO3)CCC2)C(=O)Nc1ccc(S(N)(=O)=O)cc1 (configuration not stated)	-0.5	.	.	.	.	21.9*
CCSc1ncc(Cl)c(C(=O)Nc2ccccc2Cl)n1	0.5	-1.4	-0.9	16.7	1.6	2.7
O=C(CC1S/C(=N/N=C/c2c[nH]c3ccc(OCc4ccccc4)cc23)NC1=O)Nc1ccccc1 (configuration not stated)	2.1	-5.1	4.0	18.0	-10.9	22.9*
COc1ccc(-c2nn(-c3ccccc3)cc2/C=C2/SC(=S)N(CCC(=O)O)C2=O)cc1	4.2	-3.8	83.4*	24.8	27.6	3.7
Cc1ccc(NC(=O)Nc2ccc3c(c2)CCC3)cc1	1.3	3.8	-2.1	-27.2	17.9	7.8
CC(=O)NC(c1cccs1)c1cc(Cl)c2ccccc2c1O (configuration not stated)	3.6	-6.8	.	6.4	35.6	-9.9
CSc1nc2ccc(NC(=O)c3cc4ccccc4o3)cc2s1	9.9	-1.2	-19.9	-200.8	11.0	19.4*
O=C(NCc1cccc(C(F)(F)F)c1)c1cc(Cl)ccc1Cl	12.0	-1.1	12.0	21.3	-3.0	-4.9
COc1ccc(C(=O)C(=NN)c2ccccc2)cc1	-1.2	.	.	.	.	.
CCCCOc1ccc(S(=O)(=O)N2CCCCC2)cc1	0.4	-4.9	-9.9	3.8	10.3	-2.0
O=C(N/N=C/c1cccs1)c1cc(-c2ccc(Cl)s2)[nH]n1	-0.9	7.3	0.7	19.7	11.0	32.9*
CCCCOC(=O)C1CN(c2ccccc2)N=C1C(=O)OCC (configuration not stated)	1.4	-1.0	2.2	-5.2	-8.8	14.7*
CC(=O)NC1=NC(=O)/C(=C/c2cc(C)n(-c3cccc(C(=O)O)c3)c2C)S1	1.8	.	34.0	5.5	.	-0.6
Cc1ccc(C(=O)NCCc2ccncc2)cc1	-1.8	-3.8	-0.5	-25.8	-14.1	2.9
CC(=O)N1CCCc2cc(S(=O)(=O)NCc3ccc(C)cc3)ccc21	0.8	0.6	4.9	-1.5	-7.7	0.7
Cc1ccc(-c2cc(C(=O)Nc3ccc(S(=O)(=O)Nc4nccs4)cc3)c3ccccc3n2)c(C)c1	2.3	-5.3	43.9	-2.5	-7.6	14.9*
N#C/C(C(=O)Nc1ccc(Cl)cc1)=C(/S)Nc1ccccc1	0.3	.	26.1	2.4	31.0	32.5*
C=CCN1C(=S)CC(c2ccccc2)=Nc2ccccc21	-0.7	.	15.6	7.6	.	2.5
Cc1cccnc1NC(=O)c1ccc(COc2ccccc2)o1	-3.5	-2.7	0.1	-10.2	-12.4	0.6
SMILES	MPTP inh	Beta apoptosis	SKKanGAS inh	Mdm2-MdmX inh	CSC inhib	GRIN3A LBD mod
CC(=O)Oc1ccc(C(=O)Nc2ccc(C3(C#N)CCCC3)cc2)cc1	0.7	-1.9	11.9	18.3	95.5*	-5.2
CC(/C=C/c1ccccc1)=N/NC(=O)c1cccc(Br)c1	2.0	15.4	87.2*	44.9	38.6	-7.0
Cc1csc(Nc2ccc(Cl)cc2)n1	1.1	1.4	0.0	-43.5	-5.3	4.7
CC(=O)NC1CC2CCCC(C1)N2C(=O)Nc1ccc(Cl)cc1 (configuration not stated)	-1.2	.	.	.	.	.
CC(Sc1ccccc1)C(=O)NCC1COc2ccccc2O1 (configuration not stated)	-1.2	9.1	0.9	29.3	5.0	-0.4
CC(=O)NC1=NC(=O)/C(=C/c2cc(C)n(-c3ccc(NC(C)=O)cc3)c2C)S1	1.2	2.6	78.8*	-8.3	.	-0.2
Cc1ccc(N=Nc2c(N)n[nH]c2N)cc1	-0.2	-3.3	-2.9	-31.0	5.8	-2.0
Cc1[nH]n(-c2ccccc2)c(=O)c1C(=O)c1ccccc1	0.3	-5.0	-5.4	1.2	-0.9	-0.1
COc1c2occc2c(OC)c2c(=O)cc(C(F)(F)C(F)(F)F)oc12	1.7	1.4	-1.1	14.8	-16.8	0.8
Cc1cc(NC(=O)c2ccc(C)c([N+](=O)[O-])c2)no1	-0.2	7.0	7.5	-27.3	8.1	-0.1
C=CCOC(=O)Cn1cnc2c(sc3nc(C)cc(C)c32)c1=O	-1.1	-3.9	-0.6	11.9	0.5	-2.7
O=C(Nc1cccc(F)c1)Nc1ccc2c(c1)C(=O)OC2	48.7	-9.2	-1.3	-31.8	-3.0	13.7*
CC(=O)N/C(=C\c1cccc([N+](=O)[O-])c1)C(=O)NC1CCCCC1	0.3	-3.0	-1.4	-16.8	10.7	11.2*
Cc1ccc(C)c(N2CCN(C(=O)c3ccc4c(c3)c(C)c(C)n4C)CC2)c1	-1.4	-4.6	24.1	32.1	82.1*	-1.1
CCOc1ccc(N(CC(=O)NCc2ccc(C)cc2)S(=O)(=O)c2c(C)[nH]c(=O)[nH]c2=O)cc1	-2.1	-1.7	58.8*	23.3	9.7	0.1
O=C(CCCc1c[nH]c2ccccc12)Nc1ccc2ccccc2c1	3.3	-1.7	1.8	19.4	60.9	23.6*
CCCOc1ccc(-c2csc(NC(=O)CN3C(=O)CCC3=O)n2)cc1	0.6	-8.3	2.5	1.3	1.7	35.7*
CC(=O)Nc1ccc(S(=O)(=O)Nc2nc3ccc(C)cc3s2)cc1	0.6	-6.3	15.0	23.8	22.7	-4.5
Cc1ccc(C(=O)NNC(=S)NC(=O)c2ccco2)cc1	6.3	21.6	72.8*	29.7	16.9	6.9
Cc1ccsc1-c1cc2nc(NCCCN(C)C)n(C)c(=O)c2s1	0.0	.	.	.	.	.
CCNC(=S)NNC(=O)C(c1ccccc1)c1ccccc1	0.6	-5.2	-9.6	17.1	-5.5	-1.1
COC(CN1C(=O)C(=O)/C(=C(/O)c2ccccc2)C1c1ccccn1)OC (configuration not stated)	1.9	-3.6	-3.1	21.7	-4.5	-2.2
CCN(CC)c1ccc(C(=O)N/N=C/c2ccccc2OC(F)F)cc1	11.9	79.7*	9.4	41.1	0.4	-7.0
CCCOc1ccc(C2C(C(=O)c3cc4ccccc4o3)=C(O)C(=O)N2c2cc(C)on2)cc1OC (configuration not stated)	30.8	-5.3	97.9*	-6.4	-10.7	-9.9
O=C(/C=C/Nc1ccccc1F)c1ccc(Br)cc1	4.4	8.3	0.5	.	16.9	-3.0
CCCc1nc2sc3ccccc3c(=O)c2c(=O)n1Cc1ccc(OC)cc1	14.1	99.6*	41.2	29.9	-4.7	14.6*
CC(Sc1nnc(-c2ccccc2F)n1C)C(=O)NC1CCCCC1 (configuration not stated)	0.8	-1.3	.	-10.6	14.3	-0.1
CCCCOC(=O)c1c(C)oc2ccc(NS(=O)(=O)c3ccc4c5c(cccc35)C(=O)N4)cc12	-0.3	-8.2	24.5	22.9	?	15.2*
